Drawing on PubChem BioAssay (NCI), this text covers growth for 40 compounds.

Values joined by “and” are separate entries in the source; they are usually repeats but may differ in a detail not shown here. Equal entries are not always repeated. About 83,000 compounds went through this panel and 20% of them were active in at least one assay; those are over-represented in the sample as a whole.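 Compound tested at a single concentration for 48 hours in 96-well plates; a percent growth value below 10 was scored as active.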 Unmarked numbers belong to inactive results. Active and inactive are the calls of the source.

The assay relates to HOP-62 NSCLC. Kind of assay: NCI-60 one-dose screen, 48 h (100 = growth as untreated, 0 = no growth, -100 = all killed). Conditions: 10 µM unless noted. On the procedure: Growth inhibition of the HOP-62 human Non-Small Cell Lung tumor cell line is measured as a screen for anti-cancer activity. Cells are grown in 96 well plates and exposed to the test compound for 48 hours. Compounds are tested at a single concentration, which is 10^-5 M for most compounds. The reported endpoint is percent growth (GI% or GIPRCNT), where numbers from 0 - 100% represent growth inhibition, and numbers from -100% - 0 represent cell death. For example, a value of 40 represents 60% growth inhibition. A value of 0 means no net growth occurred over the course of the experiment. A value of -40 indicates 40% of cells at the beginning of the experiment died by the end of the experiment. A value of -100 means all cells are dead at the end of the experiment.
NCI-60 Human Tumor Cell Lines Screen was performed using the standard one-dose NCI protocol, which is described in more detail at https://dtp.cancer.gov/discovery_development/nci-60/default.htm.
Compounds with GIPRCNT values below 10 were considered active. Activity score was based on GIPRCNT using the following formula: […]
Score is 0 for GIPRCNT values of 100 or above, 50 for GIPRCNT values of 0, and 100 for GIPRCNT values of -100.
As to `COc1ccn(C)c(=O)c1C#N`, the growth was 83.5%.

As for `N#CCC(=O)c1ccccc1`, the growth is 101%.

In the case of `O=C=Nc1ccc(Br)cc1`, the growth is 119%.

With `CCCN1C(=O)NC(=O)C(CC)(N2C(=O)c3c(F)c(F)c(F)c(F)c3C2=O)C1=O` (stereo not given), the growth was -57.3% (active).

Consider `COc1ccc2c(c1)c(-c1nc(-c3c[nH]c4ncccc34)cs1)cn2CCCCN1CCOCC1`, for which the growth was 37.1%.

With `O=[N+]([O-])c1cc(Cl)c(Cl)cc1Cl`, the growth was 112% and 107%.

`CN1CCC2(CC1)C(C#N)C(=O)NC(=O)C2C#N` (stereo not given): the growth was 94.3%.

Turning to `COc1ccc(N)cc1OC`, the growth was 104%.

`C[C@]12CC[C@H]3[C@@H](C[C@@H]4SC(Nc5cccc(F)c5)=N[C@@]45CC(=O)CC[C@]35C)[C@@H]1CCC2=O`: the growth is 20.4%.

Take `Cn1cc(C(=O)C[n+]2ccccc2)c2ccccc21`: the growth was 95.6%.

In the case of `C[C@]12CC[C@H]3[C@@H](CC=C4c5nc(N)sc5CC[C@@]43C)[C@@H]1CC[C@@H]2O`, the growth is 100%.

Consider `CC(=O)Cc1ccc2c(c1)OCO2`, for which the growth was 102%.

For the compound `O=C(O)C(F)F`, the growth was 86.9%.

Turning to `Cc1ccc(N2CCN(CCC#N)CC2)cc1`, the growth is 93.6%.

As for `CCOC(=O)c1ccccc1C(=O)OCC`, the growth was 92.6%.

Turning to `CCC(=O)C(CC(C)[N+](C)(C)C)(c1ccccc1)c1ccccc1` (stereo not given), the growth is 91.6%.

With `CC(C)COC(=O)Cc1ccccc1`, the growth was 101%.

For the compound `C[Se]/C=C1/C(=O)N(c2c(Cl)cccc2Cl)c2ccccc21`, the growth is 22%.

Take `C[C@]12CC[C@H]3[C@@H](C[C@@H]4SC(Nc5ccccc5)=N[C@@]45C/C(=N/O)CC[C@]35C)[C@@H]1CCC2=O`: the growth is 94%.

Turning to `CCCC(C)SP(=S)(SC(C)CCC)SC(C)CCC` (stereo not given), the growth was 101%.

`O=Cc1cn(Cc2ccccc2)c2ccccc12`: the growth was 65.8%.

For the compound `CN(C)c1ccc(C=C2C(=O)NC(=O)NC2=O)cc1`, the growth is 110%.

`O=c1[nH]c(=O)[nH]c(=O)[nH]1`: the growth is 85.2%.

For the compound `CCCCCCCCCCCCCCCC[N+](C)(C)C`, the growth is -76.6% (active) and -23.9% (active).

As for `Cc1ccc(P(=O)(O)O)cc1`, the growth was 120%.

With `C=CC1CN2CCC1CC2C(O)c1ccnc2ccccc12` (stereo not given), the growth was 121%.

`c1ccc2c(c1)O[As](O[As]1Oc3ccccc3O1)O2`: the growth is 50.6%.

Consider `CC1(C)N(Nc2ccccc2)C(=O)C2CCCN21` (stereo not given), for which the growth was 76.1%.

As for `CC1(C)CN=C(NN=C(/C=C/c2ccc(C(F)(F)F)cc2)/C=C/c2ccc(C(F)(F)F)cc2)NC1`, the growth is -85.5% (active).

Take `CC[C@@H](C)C(=O)O[C@H]1[C@H](O)[C@H]2[C@@H](CN3C[C@@H](C)CC[C@H]3[C@@]2(C)O)[C@@H]2C[C@]34O[C@]5(O)[C@@H](OC(=O)[C@@](C)(O)CC)CC[C@@]3(C)[C@@H]5[C@@H](OC(C)=O)[C@@H](OC(C)=O)[C@H]4[C@@]21O`: the growth was 82.8%.

Turning to `Cc1cc(N(CCCl)CCCl)ccc1C=Nc1ccc(-c2csc(-c3ccccc3)n2)cc1`, the growth was 79.3%.

For the compound `COC1C(O)CC(OC2CC(Oc3cc4cc5c(c(O)c4c(O)c3C)C(=O)[C@@H](OC3CC(OC4CC(OC6CC(C)(O)C(OC(C)=O)C(C)O6)C(O)C(C)O4)C(O)C(C)O3)[C@H]([C@H](OC)C(=O)[C@@H](O)[C@@H](C)O)C5)OC(C)C2OC(C)=O)OC1C` (stereo not given in full), the growth was -11.7% (active).

Turning to `CC[C@H](C)[C@H]1O[C@]2(C=C[C@@H]1C)C[C@@H]1C[C@@H](C/C=C(\C)[C@@H](O[C@H]3C[C@H](OC)[C@@H](O[C@H]4C[C@H](OC)[C@@H](NC)[C@H](C)O4)[C@H](C)O3)[C@@H](C)/C=C/C=C3\CO[C@@H]4[C@H](O)C(C)=C[C@@H](C(=O)O1)[C@]34O)O2`, the growth was -60.9% (active).

For `O=C(O)c1ccccc1N(CCO)CCCl`, the growth is 95.1%.

On to `CSc1cc(/C=C(\C)[C@@H]2C[C@@H]3O[C@]3(C)CCC[C@H](C)[C@H](O)[C@@H](C)C(=O)C(C)(C)[C@@H](O)CC(=O)O2)n(CCNC(=O)OC(C)(C)C)n1`, for which the growth was 68.7%.

`Cc1cc[c-]cc1.Fc1c[c-]c(-c2ccccn2)c(F)c1.N#CCC[PH+](CCC#N)c1ccccc1.[Pt+2]`: the growth is 116%.

Regarding `C[C@]12CCc3sc(Nc4ccc(OC(F)(F)F)cc4)nc3C1=CC[C@@H]1[C@@H]2CC[C@]2(C)C(=O)CC[C@@H]12`, the growth is 80%.

On to `c1ccc2c(c1)sc1ccccc12`, for which the growth is 97.7%.

Take `CO/N=C1\CC[C@]2(C)[C@H]3CC[C@]4(C)C(=O)CC[C@H]4[C@@H]3C[C@@H]3SC(N)=N[C@@]32C1`: the growth is 112%.

Turning to `COC12CC3C4=CCOC5CC(=O)N6c7ccccc7C1(CCN2C4)C6C53` (stereo not given), the growth was 99.1%.
